The results in this text go back to PubChem BioAssay (Tox21).

Values joined by “and” are separate entries in the source; they are usually repeats but may differ in a detail not shown here. Identical values can stand only once. Records with an inconclusive call do not appear. Some compounds were tested as several samples or in several runs, with calls that do not always agree. Active and inactive are the calls of the source. Unless noted, the call rests on the fitted dose curve; in most records, active means well fitted curve in the direction sought with a large enough effect in the repeat runs; inconclusive means weak or mixed curves; inactive means no such curve, though single readings can be large; an effect the other way counts as inactive or inconclusive.

Experiment [1] deals with Peroxisome proliferator-activated receptor delta (Homo sapiens) (UniProt Q03181). The experiment in a line: qHTS assay to identify small molecule agonists of the peroxisome proliferator-activated receptor delta (PPARd) signaling pathway (AID 743212; calls by dose curve). A digest of the protocol: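 Read-out: beta-lactamase FRET fluorescence after 2 h room-temperature incubation with LiveBLAzer B/G substrate. Cells were HEK293H carrying a UAS-bla reporter for PPARd, treated at 37 C with DMSO-dissolved compounds.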
Sequence of Peroxisome proliferator-activated receptor delta (Homo sapiens) (Q03181 whole entry, looked up): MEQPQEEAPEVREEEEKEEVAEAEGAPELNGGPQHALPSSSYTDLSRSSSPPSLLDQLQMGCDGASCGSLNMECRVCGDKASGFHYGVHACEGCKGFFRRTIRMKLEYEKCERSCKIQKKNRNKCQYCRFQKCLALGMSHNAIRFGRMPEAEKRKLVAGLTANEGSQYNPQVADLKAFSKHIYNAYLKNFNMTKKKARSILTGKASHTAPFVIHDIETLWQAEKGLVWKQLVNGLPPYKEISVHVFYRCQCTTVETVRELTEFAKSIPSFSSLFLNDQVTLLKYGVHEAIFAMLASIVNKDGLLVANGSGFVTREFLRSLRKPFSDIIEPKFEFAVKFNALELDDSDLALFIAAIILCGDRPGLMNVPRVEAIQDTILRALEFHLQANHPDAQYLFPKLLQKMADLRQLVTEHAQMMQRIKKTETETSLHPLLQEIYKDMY
(In general: In qHTS, concentration-response curves come from the screen itself.)

Experiment [2] has the same target. Put plainly: qHTS assay to identify small molecule antagonists of the peroxisome proliferator-activated receptor delta (PPARd) signaling pathway (AID 743215; active means well fitted inhibition curve with a large enough effect in the signal ratio in the repeat runs, not every such curve was filed as active; the % refers to the signal ratio;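 further: cells stimulated with agonist L165041 at 300 nM final during compound exposure; series mostly up to about 62 µM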). A digest of the protocol:
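Screen format: qHTS, antagonist mode. HEK293H PPARd-bla cells received compound and 300 nM L165041 (final), 17 h, 37 C. Beta-lactamase detected via FRET substrate fluorescence, 2 h, room temperature.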

Experiment [3] is described as follows: qHTS assay to identify small molecule agonists of the farnesoid-X-receptor (FXR) signaling pathway - cell viability counter screen (AID 743218). Further: nearly all actives have a fitted effect of over 45% in size. Further: potency means the concentration at half of the fitted maximal effect. A digest of the protocol: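 Same-well cytotoxicity check on FXR-UAS-bla HEK 293T cells: 5 h attachment, 16 h compound at 37 C, CellTiter-Glo luminescence read at room temperature after 30 min.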
Experiment [4] can be described thus: qHTS assay to identify small molecule antagonists of the farnesoid-X-receptor (FXR) signaling pathway - cell viability counter screen (AID 743221; active means well fitted cell-killing curve with a large enough effect in the repeat runs, not every such curve was filed as active; further: nearly all actives have a fitted effect of over 50% in size). A digest of the protocol:
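Quantitative HTS of the Tox21 10K library run in parallel with the beta-lactamase reporter read. HEK 293T cells carrying a UAS-driven bla reporter got compound and 50 uM CDCA (final) for 16 h; ATP-based luminescence followed.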

Experiment [5] deals with Vitamin D3 receptor (Homo sapiens) (UniProt P11473). Put plainly: qHTS assay to identify small molecule agonists of the vitamin D receptor (VDR) signaling pathway (AID 743222; calls by dose curve). Put shortly: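 Using LiveBLAzer B/G FRET detection, agonism was scored in VDR-bla cells exposed overnight (16 h, 37C) to DMSO-dissolved compounds; substrate incubation was 2 h at room temperature.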
Sequence of Vitamin D3 receptor (Homo sapiens) (P11473 whole entry, looked up): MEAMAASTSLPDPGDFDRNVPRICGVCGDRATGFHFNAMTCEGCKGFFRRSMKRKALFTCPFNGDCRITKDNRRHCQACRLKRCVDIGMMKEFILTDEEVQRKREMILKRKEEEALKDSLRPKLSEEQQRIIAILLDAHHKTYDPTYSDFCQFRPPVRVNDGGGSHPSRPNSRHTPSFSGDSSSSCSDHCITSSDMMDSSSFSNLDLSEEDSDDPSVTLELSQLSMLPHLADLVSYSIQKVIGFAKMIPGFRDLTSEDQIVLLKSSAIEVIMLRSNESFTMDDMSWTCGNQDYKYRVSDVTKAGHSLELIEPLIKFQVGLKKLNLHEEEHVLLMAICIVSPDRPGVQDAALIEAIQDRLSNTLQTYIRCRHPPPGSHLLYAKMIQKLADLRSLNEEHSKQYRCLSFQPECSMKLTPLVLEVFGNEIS

The target is the same in experiment [6]. Put plainly: qHTS assay to identify small molecule antagonists of the vitamin D receptor (VDR) signaling pathway (AID 743223; active means well fitted inhibition curve with a large enough effect in the signal ratio in the repeat runs, not every such curve was filed as active; the % refers to the signal ratio; further: potency means the concentration at half of the fitted maximal effect). A digest of the protocol: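 Fluorescence from LiveBLAzer B/G FRET substrate, read after 2 h at room temperature, reflects beta-lactamase reporter activity in VDR-bla cells treated 16 h at 37C with compounds and agonist 1alpha,25-dihydroxyvitamin D3 (3 nM final).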

Experiment [7] is described as follows: qHTS assay to identify small molecule agonists of the vitamin D receptor (VDR) signaling pathway - cell viability counter screen (AID 743224). Further: series mostly up to about 63 µM; nearly all actives have a fitted effect of over 50% in size. A digest of the protocol: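 Counter screen for cytotoxicity: VDR-bla cells at 2,000 cells/well, 16 h compound exposure, then CellTiter-Glo luminescence after the beta-lactamase measurement.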
A short description of experiment [8]: qHTS assay to identify small molecule antagonists of the vitamin D receptor (VDR) signaling pathway - cell viability counter screen (AID 743225). Further: nearly all actives have a fitted effect of over 50% in size. A digest of the protocol: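 Cells (VDR-UAS-bla HEK 293T) are plated, rested 4 h at 37C, dosed with compound and 3 nM final 1-alpha,25-dihydroxy vitamin D3, and incubated 16 h. Viability is taken from CellTiter-Glo luminescence in the reporter wells.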

Experiment [9] can be described thus: qHTS assay to identify small molecule agonists of the NFkB signaling pathway (AID 1159509; active means well fitted curve in the direction sought with a large enough effect in the signal ratio in the repeat runs, not every such curve was filed as active; the % refers to the signal ratio; further: series mostly up to about 61 µM). Put shortly:
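Beta-lactamase reporter assay run in quantitative high-throughput format on an NF-kB-responsive ME-180 line, with 5 hr compound treatment and a FRET-based blue/green fluorescence readout.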

The nature of experiment [10]: qHTS assay to identify small molecule agonists of the NFkB signaling pathway - cell viability counter screen (AID 1159515; calls by dose curve; further: series mostly up to about 61 µM; nearly all actives have a fitted effect of over 55% in size). A digest of the protocol:
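Counter screen run alongside the NFkB-bla agonist assay: ME-180 reporter cells exposed to compounds for 5 hr, then lysed with CellTiter-Glo in the same wells. Luminescence, read after 30 min, reflects viable cells.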

The nature of experiment [11]: qHTS assay to identify small molecule agonists of the endoplasmic reticulum stress response signaling pathway (AID 1159516; active means well fitted activation curve with a large enough effect in the signal ratio in the repeat runs, not every such curve was filed as active; the % refers to the signal ratio). Put shortly:
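For this screen, HeLa cells stably carrying beta-lactamase under the ER stress response element received test compounds, positive controls or DMSO for 5 hr at 37 C; B/G FRET substrate was then added and dual-wavelength emission recorded.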

The nature of experiment [12]: qHTS assay to identify small molecule agonists of the endoplasmic reticulum stress response signaling pathway - cell viability counter screen (AID 1159517; calls by dose curve; further: series mostly up to about 61 µM; nearly all actives have a fitted effect of over 50% in size). Put shortly:
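Steps: seed 1,500 ESRE-bla HeLa cells per well; incubate overnight at 37 C, 5% CO2; add compounds in DMSO for 5 hr; run FRET substrate 2 hr RT; add CellTiter-Glo, wait 30 min, read luminescence.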

Experiment [13] is described as follows: qHTS assay to identify small molecule antagonists of the retinoid-related orphan receptor gamma (ROR-gamma) signaling pathway - cell viability counter screen (AID 1159520). Further: nearly all actives have a fitted effect of over 50% in size. Put shortly: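 Tet-on ROR gamma CHO cells were given compounds for 2 hr, then doxycycline hyclate at 1 uM final, and incubated 16 hr at 37 C. Viability was measured as ATP content by CellTiter-Glo luminescence.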

The nature of experiment [14]: qHTS assay to identify small molecule agonists of the AP-1 signaling pathway - cell viability counter screen (AID 1159525; calls by dose curve; further: nearly all actives have a fitted effect of over 55% in size). Put shortly: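 Same-well cytotoxicity counter screen of the Tox21 10K library in ME-180 cells. The readout is ATP-dependent luminescence after 5 h compound treatment. Data are normalised to DMSO and tetra n-octyl ammonium bromide controls.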
Experiment [15] in a line: qHTS assay to identify small molecule agonists of the AP-1 signaling pathway (AID 1159526; calls by dose curve).
A short description of experiment [16]: qHTS assay to identify small molecule agonists of the peroxisome proliferator-activated receptor delta (PPARd) signaling pathway - cell viability counter screen (AID 743211). Further: nearly all actives have a fitted effect of over 55% in size. Further: potency means the concentration at half of the fitted maximal effect. A digest of the protocol: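 Viability of GeneBLAzer PPARd UAS-bla HEK293H cells was assessed after 17 h compound incubation at 37C, using CellTiter-Glo reagent added after the reporter read and luminescence recorded 30 min later.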

A short description of experiment [17]: qHTS assay to identify small molecule antagonists of the peroxisome proliferator-activated receptor delta (PPARd) signaling pathway - cell viability counter screen (AID 743213). Further: nearly all actives have a fitted effect of over 50% in size. Further: potency means the concentration at half of the fitted maximal effect. Put shortly:
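Cytotoxicity counter screen: CellTiter-Glo luminescence read 30 min after addition, in the same wells as the reporter assay. There, PPARd UAS-bla HEK293H cells (3000/well) were treated 17 h at 37 C with compound and 300 nM L165041.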

Experiment [18] concerns the target Bile acid receptor (Homo sapiens) (UniProt Q96RI1). Put plainly: qHTS assay to identify small molecule antagonists of the farnesoid-X-receptor (FXR) signaling pathway (AID 743217; active means well fitted inhibition curve with a large enough effect in the signal ratio in the repeat runs, not every such curve was filed as active; the % refers to the signal ratio). Put shortly:
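Quantitative HTS, beta-lactamase reporter format: FXR-UAS-bla HEK 293T cells co-treated 16 h at 37 °C with compounds and 50 uM final chenodeoxycholic acid, then read by B/G FRET fluorescence.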

Experiment [19] concerns the target Nuclear receptor ROR-gamma (Homo sapiens) (UniProt P51449). Put plainly: qHTS assay to identify small molecule antagonists of the retinoid-related orphan receptor gamma (ROR-gamma) signaling pathway (AID 1159521; further: nearly all actives have a fitted effect of over 50% in size; further: potency means the concentration at half of the fitted maximal effect). A digest of the protocol:
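RORγ antagonism is scored from reduced reporter luminescence in Tet-on CHO cells. Induction used 1 uM final doxycycline hyclate for 16 h at 37 C, following a 2 h compound exposure.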

Sequence of Bile acid receptor (Homo sapiens) (Q96RI1 whole entry, looked up): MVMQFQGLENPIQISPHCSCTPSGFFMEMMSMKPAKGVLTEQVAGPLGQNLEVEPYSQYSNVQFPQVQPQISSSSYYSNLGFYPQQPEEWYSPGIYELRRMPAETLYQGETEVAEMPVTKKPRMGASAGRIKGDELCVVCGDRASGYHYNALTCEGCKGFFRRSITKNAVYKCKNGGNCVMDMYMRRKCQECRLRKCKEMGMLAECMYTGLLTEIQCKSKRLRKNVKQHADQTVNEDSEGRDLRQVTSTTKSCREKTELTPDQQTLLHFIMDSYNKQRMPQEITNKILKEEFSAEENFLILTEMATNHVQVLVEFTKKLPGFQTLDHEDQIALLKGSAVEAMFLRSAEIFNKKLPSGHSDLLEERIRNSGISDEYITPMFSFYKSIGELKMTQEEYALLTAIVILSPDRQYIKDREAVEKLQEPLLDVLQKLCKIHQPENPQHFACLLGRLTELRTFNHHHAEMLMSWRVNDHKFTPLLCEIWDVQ

For the compound `C[C@]12CC[C@@H]3c4ccc(O)cc4C[C@@H](CCCCCCCCCS(=O)CCCC(F)(F)C(F)(F)F)[C@H]3[C@@H]1CC[C@@H]2O` (some centres not stated), the compound was called inactive in experiment [1], in experiment [2], in experiment [4], in experiment [5], in [8] and in [9]. In addition, the compound was classed as inactive in [10], in experiment [11], in experiment [13] and in experiment [14]. The Potency entry in experiment [3], in experiment [6], in [7], in experiment [12] and in experiment [15] was “inactive” each time.
With `COC1=CC(=O)C[C@@H](C)[C@]12Oc1c(Cl)c(OC)cc(OC)c1C2=O`, the Potency result in experiment [16], in experiment [17], in [18], in experiment [3], in [7] and in experiment [12] was “inactive” in each case. The Potency result in experiment [15] was “inactive”. For the same compound, the call in experiment [1], in experiment [4], in experiment [5], in [8], in experiment [9] and in [10] was inactive. Moreover, the result in [13] and in [14] was inactive. The Potency in experiment [19] was 8.56 µM (active) and 19.3 µM (active) and inactive.
As to `NCCNc1cccc2ccccc12`, the Potency in [16] is 54.9 µM (active) and 47.8 µM (active) and inactive; in [17], 34.6 µM (active) and 30.2 µM (active) and inactive; in experiment [3], 43.6 µM (active) and 30.2 µM (active) and inactive; in [6] it was 43.6 µM (active) and inactive. The outcome in experiment [1], in [2], in experiment [4], in experiment [5], in experiment [8] and in experiment [9] was inactive. For the same compound, the outcome in [10], in [13] and in experiment [14] was inactive. Further, the Potency entry in experiment [7], in experiment [12] and in [15] was “inactive” throughout.
For the compound `CCCCOCCOCCSC#N`, the Potency result in experiment [16], in [17], in [3], in experiment [6], in experiment [7] and in experiment [12] was “inactive” each time. Also, the Potency entry in experiment [19] and in experiment [15] was “inactive” in each case. The result in experiment [1], in experiment [2], in experiment [4], in experiment [5], in experiment [8] and in experiment [9] was inactive. Further, the result in experiment [10], in experiment [13] and in [14] was inactive.
Turning to `CC(=O)OC/C=C(C)/C=C/C=C(C)/C=C/C1=C(C)CCCC1(C)C`, the outcome in experiment [1], in [2], in experiment [4], in experiment [5], in experiment [8] and in experiment [9] was inactive. Moreover, the compound was called inactive in experiment [10], in experiment [13] and in experiment [14]. For the same compound, the Potency entry in experiment [17], in [3], in [6], in experiment [7], in experiment [12] and in experiment [19] was “inactive” throughout. The Potency entry in experiment [15] was “inactive”.
With `COCC(C)N` (configuration not stated), the Potency entry in [16], in experiment [17], in [18], in experiment [3], in [6] and in [7] was “inactive” each time. The Potency entry in experiment [12], in experiment [19] and in experiment [15] was “inactive” in each case. The call in experiment [1], in experiment [2], in [4], in experiment [5], in experiment [8] and in [9] was inactive. Besides, the call in experiment [10] and in [13] was inactive.
Regarding `CC1=NN(c2ccccc2)C(=O)C1`, the Potency result in experiment [16], in [17], in experiment [18], in experiment [3], in experiment [7] and in experiment [12] was “inactive” in each case. Besides, the Potency entry in experiment [19] and in experiment [15] was “inactive” throughout. Also, the call in experiment [1], in experiment [2], in experiment [4], in [8], in experiment [9] and in experiment [10] was inactive. The compound was classed as inactive in [13].
